Compound activity from PubChem.
Shown are actives, neighbours in structure and some others; about 21% of the full set was active somewhere.
Pf growth 96h: P. falciparum growth inhibition at 96 hours. 6.9% of 320,000 active. P. falciparum luciferase reporter growth, 96 h. Potency, µM (titrated, usually from 28.7 µM), for the others: top-dose activity change, negative = inhibition, usual class: inhibitors. AID 504834; further: potency means the concentration at half of the fitted maximal effect; on the % scale 0 is the no-effect control and ±100 the full control effect
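P. falciparum expressing integrated firefly luciferase grown in erythrocytes (2% hematocrit, 0.05% parasitemia final) with compounds for 96 hours at 37 C, 5% CO2. Growth inhibition read as loss of luminescence after adding luciferase detection reagent.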
NS1 function inh: blocks influenza NS1 protein function; Potency, µM (highest dose often 46.1 µM), for inactives: at the highest dose activity, positive = more growth; 0.4% of 270,000 active; AID 2326; calls by dose curve; further: potency means the concentration at half of the fitted maximal effect; actives are rising curves; nearly all actives have a fitted effect of over 50% in size
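Read-out: OD600 growth recovery of NS1-expressing budding yeast. Cells grown overnight at 30C in -URA glucose medium, washed, resuspended and diluted 1:100 in 2% galactose assay medium, pH 6.0. Same strain lacking NS1 served as positive control.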
Cycloheximide cs: counter-screen for Shiga toxin inhibitors: cycloheximide protein synthesis inhibition | AID 2314 | cell reporter, cycloheximide protein synthesis inhibition counterscreen | 12% of 300,000 active | max response, %; in the data active means max response mostly above about 13%, no sharp cut-off; inactive means mostly below about 14%; further: read at 38.3 µM for the half of the compounds with a filed dose; 0% is about no effect
SARS PLP yeast: inhibitors of SARS-CoV papain-like protease in yeast. Potency, µM (series often up to 32.9 µM), for inactives: top-dose activity, positive = growth rescue, actives largely listed as activators. S. cerevisiae expressing SARS-CoV PLpro, growth rescue. 0.19% of 330,000 active; calls by dose curve; further: potency means the concentration at half of the fitted maximal effect; 0% is about no effect; nearly all actives have a fitted effect of over 55% in size
Shiga toxin inh: inhibitors of Shiga toxin in Vero cells; inhibition, % at 38.7 µM; 9.2% of 290,000 active; AID 2315; Vero cells, Shiga toxin protein synthesis inhibition reporter; in the data active means inhibition mostly above about 28%, no sharp cut-off; inactive means mostly below about 43%; further: 0% is about no effect
Pf growth 48h: P. falciparum growth inhibition at 48 hours (one generation); P. falciparum luciferase growth in erythrocytes, 48 h; 5.9% of 310,000 active; Potency, µM (highest dose often 28.7 µM), for the others: at the highest dose activity change, negative = inhibition, actives largely listed as inhibitors; AID 504832; further: potency means the concentration at half of the fitted maximal effect; on the % scale 0 is the no-effect control and ±100 the full control effect
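Cell-based growth assay: transgenic P. falciparum expressing firefly luciferase, cultured in red cells within RPMI 1640 containing 0.5% w/v Albumax, 24 mM bicarbonate and gentamycin. A drop in luciferase activity indicates inhibition.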
Active calls of the source: *; [ ] = another dose, or the depositor's remark. Unless noted, the call rests on the fitted dose curve; in most records, active means well fitted inhibition curve with a large enough effect; inconclusive means small, poorly fitted or top-dose-only effect, or another doubt; inactive means no such curve, though single readings can be large or run the other way.

COc1cccc(Nc2nnc(SCC(=O)Nc3sccc3C(N)=O)s2)c1 was read as Pf growth 96h inconclusive, NS1 function inh -6.0%, Cycloheximide cs 9.9, SARS PLP yeast -0.2%, Shiga toxin inh 41.0 and Pf growth 48h inconclusive.
CN1CCN(S(=O)(=O)c2ccc(-c3ccc(Cl)cc3)cc2)CC1 was read as NS1 function inh 4.1%[9.22 µM], Cycloheximide cs 2.9, SARS PLP yeast 0.1%, Shiga toxin inh 4.6 and Pf growth 48h -13.2%.
Screening COc1ccccc1NC(=O)CC(=O)CSc1nnc(-c2ccc(C)cc2)n1C returned Pf growth 96h 1.5%, NS1 function inh inconclusive, Cycloheximide cs -2.0, SARS PLP yeast 1.5%, Shiga toxin inh -3.1 and Pf growth 48h 11.7µM*.
`Cn1c2ccccc2c2cc(C(=O)N3CCOCC3)sc21` gave Pf growth 96h 49.5%, NS1 function inh -10.5%, Cycloheximide cs 21.2*, SARS PLP yeast -12.2%, Shiga toxin inh 94.2 and Pf growth 48h 47.5%.
Screening CC(C)NC(=O)NC(=O)COc1c(F)c(F)cc(F)c1F returned NS1 function inh 3.4%, Cycloheximide cs 5.3, SARS PLP yeast 10.1%, Shiga toxin inh 21.1 and Pf growth 48h 5.5%.
CCC(C)[C@H](NC(=O)NCCCn1ccnc1)C(=O)OC (stereo partly drawn) was read as Pf growth 96h 25.9%, NS1 function inh 13.5%, Cycloheximide cs 1.4, SARS PLP yeast 12.8%, Shiga toxin inh -8.7 and Pf growth 48h -6.3%.
`Cc1nn(-c2ccccc2)c2sc(C(=O)N(CC(=O)NC(C)(C)C)Cc3ccco3)cc12` gave Pf growth 96h inconclusive, NS1 function inh -32.9%, Cycloheximide cs 19.4*, SARS PLP yeast -2.2%, Shiga toxin inh 18.0 and Pf growth 48h inconclusive.
Cc1ccc[n+](CC(=O)c2cc3ccccc3oc2=O)c1 was read as Pf growth 96h -0.3%, NS1 function inh -9.8%, Cycloheximide cs 24.6*, SARS PLP yeast -4.1%, Shiga toxin inh 29.5 and Pf growth 48h -10.9%.
For FC(F)(F)c1nc(SCc2ccc(Cl)cc2Cl)n[nH]1 the results were Pf growth 96h -0.9%, NS1 function inh -77.5%, Cycloheximide cs 20.3*, SARS PLP yeast -7.2%, Shiga toxin inh 28.4 and Pf growth 48h 22.4%.
`O=C(NC1CCN(Cc2ccccc2)C1)c1cc(COc2ccc(F)cc2F)on1` (stereo not drawn) gave Pf growth 96h inconclusive, NS1 function inh 2.8%, Cycloheximide cs 4.3, SARS PLP yeast 0.5%, Shiga toxin inh 17.0 and Pf growth 48h inconclusive.
For Nc1cc(S(=O)(=O)Nc2cc(Cl)ccc2Cl)ccc1N1CCCC1 the results were Pf growth 96h 28.2%, NS1 function inh 6.1%, Cycloheximide cs 16.6, SARS PLP yeast 1.0%, Shiga toxin inh -1.9 and Pf growth 48h 1.7%.
CCc1ccc(-c2cc(C)no2)cc1S(=O)(=O)Nc1ccc(C)cn1 was read as Pf growth 96h 13.1µM*, NS1 function inh -7.7%, Cycloheximide cs -8.4, SARS PLP yeast -4.0%, Shiga toxin inh -6.0 and Pf growth 48h -0.1%.
CCN(CC)CCNCc1cc(Br)ccc1OCC(=O)NCc1ccccc1 was read as Pf growth 96h 11.7µM*, NS1 function inh 4.7%, Cycloheximide cs 4.4, SARS PLP yeast -0.1%, Shiga toxin inh -12.6 and Pf growth 48h inconclusive.
Screening COc1ccc(OC)c(NC(=O)CCC(=O)Oc2ccc(C)cc2)c1 returned Pf growth 96h inconclusive, NS1 function inh -0.4%, Cycloheximide cs -3.3, SARS PLP yeast inconclusive, Shiga toxin inh -18.0 and Pf growth 48h inconclusive.
CCS(=O)(=O)n1c(Cc2cccs2)nc2ccccc21 was read as Pf growth 96h 65.3%, SARS PLP yeast -7.1% and Pf growth 48h -7.8%.
`O=C(c1ccc(Br)cc1)c1sc(N2CCOCC2)nc1-c1ccccc1` gave Pf growth 96h -23.4%, NS1 function inh 5.6%, Cycloheximide cs 1.5, SARS PLP yeast -0.9%, Shiga toxin inh -1.8 and Pf growth 48h inconclusive.
`COC(=O)c1c(C)[nH]c(C(=O)/C=C/c2cccc(Cl)c2)c1C` gave Pf growth 96h inactive, NS1 function inh 2.3%, Cycloheximide cs 38.8*, SARS PLP yeast 5.2%, Shiga toxin inh 61.9* and Pf growth 48h 114.2%.
CCOc1ccc2[nH]c3c(c2c1)CNCC3 was read as Pf growth 96h 0.9%, NS1 function inh 8.3%, Cycloheximide cs -1.2, SARS PLP yeast 1.3%, Shiga toxin inh -2.2 and Pf growth 48h inconclusive.
For Cc1ccc(N/C=C/C(=O)c2ccccc2)cc1Br the results were Pf growth 96h 260.0%, NS1 function inh 8.8%, Cycloheximide cs 54.0*, SARS PLP yeast -0.9% and Pf growth 48h 259.2%.
